Our source for the growth values is PubChem BioAssay (NCI).

Structures are written as SMILES. This is part of a sample that, as a whole, favours compounds with a hit. Of some 83,000 tested, about 20% had one in any assay.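 Testing used 96-well plates and a 48-hour single-concentration exposure. Example: -40 means 40% of the starting cells died.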 Values without a mark were called inactive. Active and inactive are the calls of the source. Rule for the calls: active = growth percent below 10; inactive = the rest.

For this experiment, the system named is MDA-MB-468 breast. The experiment in a line: NCI-60 one-dose screen, 48 h (100 = growth as untreated, 0 = no growth, -100 = all killed). Conditions: 10 µM unless noted.
For the compound `N=C(N)c1ccc(-c2cc(Cl)cc(Cl)c2)cn1`, the growth is 78.7%.

As for `COc1cc2ncnc(-n3ncc4cc(NC(=O)Nc5ccccc5)ccc43)c2cc1OC`, the growth is -67% (active).

For the compound `CCCCCC(=O)Oc1ccc(/C(=C(\C)c2ccc(OC)cc2)c2ccc(OCCN3CCCCC3)cc2)cc1`, the growth is 85.3%.

Regarding `Cc1ccccc1CNc1c2ccccc2nc2ccccc12`, the growth was 5.84% (active).

On to `O=C1C2=C(C(=O)c3c(O)cccc31)C(c1ccco1)c1sc(=O)[nH]c1S2` (stereo not given), for which the growth is 7.85% (active).

Consider `CCOc1ccccc1/C=N\N=C(\N)N/N=C/c1ccccc1OCC`, for which the growth is -8.3% (active).

Consider `CN1CCN(c2ccc(NC3=C(Cl)C(=O)c4ncccc4C3=O)cc2C#N)CC1`, for which the growth is -65% (active).

On to `CN1CCN(Cc2ccc(/C=N/Nc3ccnc4cc(Cl)ccc34)cc2)CC1`, for which the growth is 77.1%.

As for `CCOC(=O)C1=C(C)N2C(=NC3=C(CCC/C3=C\c3ccc(Cl)cc3)C2c2ccc(Cl)cc2)S1` (stereo not given), the growth was 4.45% (active).

On to `O=C(/C=C/c1ccccc1)Nc1ncc(Cc2ccccc2Cl)s1`, for which the growth was 8.79% (active).

With `COc1ccc([C@H]2c3cc(OC)c(OC)cc3C=C(C=O)C2CO)cc1OC` (stereo not given in full), the growth was 41%.

For `CCCCn1c(-c2ccc(C(=O)O/N=C(\N)c3ccc(OC)cc3)cc2)nc(-c2ccccc2)c1-c1ccccc1`, the growth is -14.4% (active).

Regarding `COc1cccc(OC)c1C(=O)N[C@@H]1C(=O)N2[C@@H]1SC(C)(C)[C@@H]2C(=O)O`, the growth is 114%.

Turning to `COc1ccc(CCN2CCCn3c2nc2ccccc2c3=O)cc1`, the growth is -14% (active).

`Cc1nc2ccccc2c(/C=C/c2ccccc2)c1C(=O)/C=C/c1ccc(Cl)cc1`: the growth was 19.4%.
